Measured values published in publication PMC13494018.

B1: design_597_f3dcd2b3-c7aa-4b15-88bc-bbb8d01a18cd_2381_dldesign_0_cycle1_af2pred (protein)
chain: AAAEAAAAAAKAAAKAEAAKHLEKAFDLIADGGTVEEVEKEAEKAIEYAAKADEKYKKLAERTAKRIIENAKIAAKREEEN
B2: design_597_f3dcd2b3-c7aa-4b15-88bc-bbb8d01a18cd_1765_dldesign_0_cycle1_af2pred (protein)
chain: SMEEEKKKKEAEKARKEAEKAIEEIKKNPENKELQTEALAKAYEAKAIDKEVGKEAIKKVREAIKEARKKL
B3: design_597_f3dcd2b3-c7aa-4b15-88bc-bbb8d01a18cd_2160_dldesign_0_cycle1_af2pred (protein)
chain: NATEIYREGREKAKELAKKGGKLVKDGEEFARRLVAAANTYFADPEEGEKQLDELIKEAEKESPEAAKIAKEVLKAAKEYLKKLDEEG
B4: design_597_f3dcd2b3-c7aa-4b15-88bc-bbb8d01a18cd_1341_dldesign_0_cycle1_af2pred (protein)
chain: AAAVEAAKAEITKLAAELSAKAFEAKAAASVFPEYKPVYELYKEAAEKAKEGLVLLKALGEKALEEAKKLAEEAKKLAKEGDELEKKL
B5: design_597_f3dcd2b3-c7aa-4b15-88bc-bbb8d01a18cd_2357_dldesign_0_cycle1_af2pred (protein)
chain: NEEIKAKQLAGRLEALADSLKSAAEKAAKETKDPEKAKKLKEIAKEAEKAVEEAKKKIKEGKAEEAYKEGKEKVEKAKKEVEKIAKE
B6: design_598_15ab41e9-cad4-4381-8935-81f74b313fe8_88_dldesign_0_cycle1_af2pred (protein)
chain: GSAKELAEKLRYVNRKIKEAGELAKELEKAGYPEEAKKLRELAQKARDALMAGDLDAAYKAAKELEEKIKEAKKKLEA
B7: design_597_f3dcd2b3-c7aa-4b15-88bc-bbb8d01a18cd_2474_dldesign_0_cycle1_af2pred (protein)
chain: MKADEEAAKKAAAARDTAFDKIAAGEDPQAAYDAAKAEMKKIAEEYGVSPETKEKIEKGIKALERFAAAAAKAAA
B8: design_598_15ab41e9-cad4-4381-8935-81f74b313fe8_13_dldesign_0_cycle1_af2pred (protein)
chain: AEKSREEGVKKAEEAAKLAKEAGLEEKAKKIKEAAKKAAKTGTDEDLKELSKTALEAAKLADPEKGAKISELRVEAAGYFELARIQ
B9: design_597_f3dcd2b3-c7aa-4b15-88bc-bbb8d01a18cd_1020_dldesign_0_cycle1_af2pred (protein)
chain: GHSEEGKEISEKIREISRIAKEAGKEIKKYPGGEELMKELGETRDKAIDEAAEGGLEEAKKALEKVKKAAKELLKKAKA
B10: design_597_f3dcd2b3-c7aa-4b15-88bc-bbb8d01a18cd_2475_dldesign_0_cycle1_af2pred (protein)
chain: MTPLEESAAKAQEAREEAAEKEQKGKLLAEKGNYKEGAKEYKKGAEELKKAAKFAEEAGDKEAAERLKKRAERLEKLAKEYEKKAK
B11: design_597_f3dcd2b3-c7aa-4b15-88bc-bbb8d01a18cd_1746_dldesign_0_cycle1_af2pred (protein)
chain: SLKTKALAEAGRAIALSDSVISALPDSELAKKAKEIKKKAEEAMEKAEKGEKLEEALKEAKKLKEEAKKLRKEAEKEKKA
B12: design_598_15ab41e9-cad4-4381-8935-81f74b313fe8_205_dldesign_0_cycle1_af2pred (protein)
chain: DFKAKADAEATLERAEQAEKAAKKIGEELAKLAEEAKKLAEAGLKSDDPEKREALTKAARELLKELQKLGKEKKEK
B13: design_597_f3dcd2b3-c7aa-4b15-88bc-bbb8d01a18cd_1491_dldesign_0_cycle1_af2pred (protein)
chain: DEGEKLKKEFKEEIEEVAKEAKELVKEGVSPKVAARLVENTAEVLIKEAEKHKEGEEIKKAVKEEAEKKKEEILKL
B14: design_597_f3dcd2b3-c7aa-4b15-88bc-bbb8d01a18cd_627_dldesign_0_cycle1_af2pred (protein)
chain: MYKELAENYRKGVRALSRRYRLRAELDPAKAAEYGAEATRERDKLFNASPEEVKKAAEEWAKEEAAVAAEAAALAAAA
B15: design_597_f3dcd2b3-c7aa-4b15-88bc-bbb8d01a18cd_1586_dldesign_0_cycle1_af2pred (protein)
chain: AAAIEKAKAAVEELLKAAEEALKLAEKDPSYAKYAEEVKKKINKVAKELKEALLADPSVANKLQEARQIATEAEATAKIKK
B16: design_597_f3dcd2b3-c7aa-4b15-88bc-bbb8d01a18cd_2241_dldesign_0_cycle1_af2pred (protein)
chain: EAAAIAKEAAAVAEEAAKKEEDPGKAEALKKAAKRIKAAAAGTKFEIASAVASAAEQAEWVGYPKEVVDKLEAKAEKIEKA
B17: design_598_15ab41e9-cad4-4381-8935-81f74b313fe8_127_dldesign_0_cycle1_af2pred (protein)
chain: SAMDLLLEILDYNDEALKAAKEGNKEEMEKYIKKAFEIAEELGKKYGPEAEERAKRYVEKAKKEAEEIYKK
B18: design_597_f3dcd2b3-c7aa-4b15-88bc-bbb8d01a18cd_2262_dldesign_0_cycle1_af2pred (protein)
chain: AEAEEALKAAKAAAAKAKEAADAAIADPATKAAGEKAKKLIEAREKKAEANASDVRVLQSAVEFFNHMAAALKKILA
B19: design_597_f3dcd2b3-c7aa-4b15-88bc-bbb8d01a18cd_2462_dldesign_0_cycle1_af2pred (protein)
chain: DPLREAAKAAVEAMGKAAKEVGLTKEASELAGLVHEALSAAKAGIHAKEILKEAAEAAKKAAEEYPEAKELFEKVAKEVEKMEKLV
B20: design_597_f3dcd2b3-c7aa-4b15-88bc-bbb8d01a18cd_2339_dldesign_0_cycle1_af2pred (protein)
chain: AKALRYAGRAEIYMELAETAAKLAIEAAKKDPAEGKKYLEKMKEKVKKAVELAEKADPALAKEYEAKGKELIEKAEKAIKAQIEKA
B21: design_597_f3dcd2b3-c7aa-4b15-88bc-bbb8d01a18cd_2142_dldesign_0_cycle1_af2pred (protein)
chain: AAAAAAAEAARAEAAKAFTEAIDLAYSDPKYIPILEKTSEDSAATFIAAGKLSGKTAEWTAKGELIKKTSERIIKDIKK
B22: design_597_f3dcd2b3-c7aa-4b15-88bc-bbb8d01a18cd_2332_dldesign_0_cycle1_af2pred (protein)
chain: SVVEEVKEEAKKAIEEGKKGDAGTAAALGYEAKALAEQKAKLYPEEAEELKKIAEEVKKEAKEIAEKKLKEKKAA
B23: design_597_f3dcd2b3-c7aa-4b15-88bc-bbb8d01a18cd_1536_dldesign_0_cycle1_af2pred (protein)
chain: SGANAAQEARAEYTAAKQLAKINKKDKEKAAKLLEEAYKKVEELAKKADEEGKKIAEKYAKELKELAKKYLKE
B24: design_597_f3dcd2b3-c7aa-4b15-88bc-bbb8d01a18cd_2336_dldesign_0_cycle1_af2pred (protein)
chain: AQAAKVAAALAAAEKRLAISTARAKELAKKNPQAGYEYMEIRTDHMAAALAKVDPAAGAEVKARGAALAAEIKA
B25: design_598_15ab41e9-cad4-4381-8935-81f74b313fe8_148_dldesign_0_cycle1_af2pred (protein)
chain: MAEEAKKTSDAIREMVKIAKEAGKEVAGSPEAQKKIAAARDKAMDAVAAGEDPEEQLKKAKEEIEAVVAEEKA
B26: design_597_f3dcd2b3-c7aa-4b15-88bc-bbb8d01a18cd_2012_dldesign_0_cycle1_af2pred (protein)
chain: AEAKKEAAKLSEEAAELAAEAWLKAKKAKPEEAEKYKKAAEYFKEAIKILQAGEDLEKAKALYEKGKALYEEA
B27: design_597_f3dcd2b3-c7aa-4b15-88bc-bbb8d01a18cd_1493_dldesign_0_cycle1_af2pred (protein)
chain: AEAERARREAALAEAERRAAELIFAAVDEGTKVSNEEAAKVMEETRARIEALMDETGAAYDPERAAEIRDRATATMTRLAESYK
B28: design_597_f3dcd2b3-c7aa-4b15-88bc-bbb8d01a18cd_1306_dldesign_0_cycle1_af2pred (protein)
chain: GKMKEDEEKLKEIEKEAKKAIEEAKKLAKEDPKKGAEYAKKASKEITERGTELGKTMSPEVRKKLAEVVQKAREELTEIAFKAR
B29: design_598_15ab41e9-cad4-4381-8935-81f74b313fe8_72_dldesign_0_cycle1_af2pred (protein)
chain: SELVKKASDLYRELVRKAREVAEKAGKAGDPEEAKKLAGDAVWAAQENVEEGIKIAKELGKKTGVEKEVEEFIKLMKEYAKALEEVSN
B30: design_597_f3dcd2b3-c7aa-4b15-88bc-bbb8d01a18cd_925_dldesign_0_cycle1_af2pred (protein)
chain: HKEENEAMKEILDEFNEAGRKMQEYVKAGKLEEAKKALEEEAKKMLEIGKKAGENALELAEELVEEARRNLEKAIEAAK
B31: design_598_15ab41e9-cad4-4381-8935-81f74b313fe8_121_dldesign_0_cycle1_af2pred (protein)
chain: MMEKKKKEAEIKRDAAIEQAKTIVEANKDKPFEEILEKVEKSVERFKESIEKIDPEIGKEEGEKARKESEEIVKKASEA
B32: design_597_f3dcd2b3-c7aa-4b15-88bc-bbb8d01a18cd_1026_dldesign_0_cycle1_af2pred (protein)
chain: MEVVEKMAEEIAKAAEEAGDKVTAALARAVAARAKKEKEISPEEAVKRLGEDAKFMAEDNGNEELAKKIKEIAEKALKEV
B33: design_597_f3dcd2b3-c7aa-4b15-88bc-bbb8d01a18cd_2077_dldesign_0_cycle1_af2pred (protein)
chain: EIKKLAAEAFDYYYEAKAMADALKADKNGKEAAKKIEELAKKIKEYGKKILETKDLKEAKKLYEEAKKLYEEAVKIFDEFAK
B34: design_597_f3dcd2b3-c7aa-4b15-88bc-bbb8d01a18cd_2297_dldesign_0_cycle1_af2pred (protein)
chain: MEEAEKLLKKAEEAAKKGDAETAKKLAEELRELSKKEKDKEKAAAYSEAAFEAKGYAFLAEIKQEKKKELE
B35: design_597_f3dcd2b3-c7aa-4b15-88bc-bbb8d01a18cd_1120_dldesign_0_cycle1_af2pred (protein)
chain: MLAKIARIIADITTATAKLLRKTGPKFVKLTKVLAVLADIIGDLALKTGKEEDIKAGGYALAAAERARHAAEAAE
B36: design_597_f3dcd2b3-c7aa-4b15-88bc-bbb8d01a18cd_1719_dldesign_0_cycle1_af2pred (protein)
chain: LEKNVKKAIEAAKKAIEAGKKAKEAGLEELAKEAIEKAKKAIEAAAKDKASGGETAKETANAAQEARQAKSEAESAIKKK
B37: design_597_f3dcd2b3-c7aa-4b15-88bc-bbb8d01a18cd_1782_dldesign_0_cycle1_af2pred (protein)
chain: MEEVKKKVAEAVQAGYRAAATLSKEEGKKLREETKELAKKLTELVKKSEELAGDPEKAKALADEATKIAEKAKEEYEKIDKA
B38: design_597_f3dcd2b3-c7aa-4b15-88bc-bbb8d01a18cd_1339_dldesign_0_cycle1_af2pred (protein)
chain: AEAEKYKKEAEKALKELEEIAKKYPSSTKIQANYESAKEYFEHNEQAAKLNPEKAAEAYKKAYEYAKRKLEEAKKIAEELEKKE

biological target: VTCN1, Q7Z7D3
Sequence (Q7Z7D3 whole entry): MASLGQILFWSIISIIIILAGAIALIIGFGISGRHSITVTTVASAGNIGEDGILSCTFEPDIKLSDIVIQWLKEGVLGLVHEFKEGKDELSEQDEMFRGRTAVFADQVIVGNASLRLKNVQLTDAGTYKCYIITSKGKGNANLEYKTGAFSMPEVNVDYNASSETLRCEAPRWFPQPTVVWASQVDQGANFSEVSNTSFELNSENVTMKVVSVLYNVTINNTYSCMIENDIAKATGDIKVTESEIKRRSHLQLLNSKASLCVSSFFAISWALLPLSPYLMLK

Binding in a display sort, inactive:
B1 not found, B2 not found, B3 not found, B4 not found, B5 not found, B6 not found, B7 not found, B8 not found, B9 not found, B10 not found, B11 not found, B12 not found, B13 not found, B14 not found, B15 not found, B16 not found, B17 not found, B18 not found, B19 not found, B20 not found, B21 not found, B22 not found, B23 not found, B24 not found, B25 not found, B26 not found, B27 not found, B28 not found, B29 not found, B30 not found, B31 not found, B32 not found, B33 not found, B34 not found, B35 not found, B36 not found, B37 not found, B38 not found
